The whole screen tested about 5,500 compounds, of which about 2,000 (36%) were called active. Roughly 18% stayed inconclusive and do not appear here. Rule as the data show it: active = normalized growth mostly below about 0.91 (no sharp cut-off); inconclusive = no clear call, values can overlap the other calls; inactive = mostly above about 0.92. The list shows a part of the results.
Assay: chemical genetic growth profiling, strain panel (AID 1159580);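 also: tested at 20 µM; growth read once vehicle control cultures reached saturation at 30 °C; 1 = growth at the plate median or of vehicle wells; lower values mean less growth of the strain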
Conditions: S. cerevisiae deletion strains, growth OD

Measured: normalized growth

O=C(NNc1ccccc1)c1cc(-c2ccc(Cl)cc2)oc1C(F)(F)F
inactive: locus YAR019C, strain CDC15, hits give low values 0.947 | locus YBL105C, strain PKC1, hits give low values 0.952 | locus YBR135W, strain CKS1, hits give low values 0.934 | locus YBR136W, strain MEC1, hits give low values 0.952 | locus YBR160W, strain CDC28, hits give low values 0.942 | locus YDL017W, strain CDC7, hits give low values 0.949 | locus YDL028C, strain MPS1, hits give low values 0.957 | locus YDL101C, strain DUN1, hits give low values 0.973 | locus YDL108W, strain KIN28, hits give low values 0.95 | locus YDL132W, strain cdc53, hits give low values 0.953 | locus YDL214C, strain PRR2, hits give low values 0.714 | locus YDR052C, strain DBF4, hits give low values 0.956 | locus YDR054C, strain cdc34, hits give low values 0.94 | locus YDR226W, strain ADK1, hits give low values 0.951 | locus YFL009W, strain cdc4, hits give low values 0.958 | locus YFL029C, strain CAK1, hits give low values 0.943 | locus YFR003C, strain YPI1, hits give low values 0.958 | locus YFR019W, strain FAB1, hits give low values 0.779 | locus YFR028C, strain CDC14, hits give low values 0.942 | locus YHR079C, strain IRE1, hits give low values 0.541 | locus YHR205W, strain SCH9, hits give low values 0.624 | locus YIL147C, strain SLN1, hits give low values 0.96 | locus YJL128C, strain PBS2, hits give low values 0.975 | locus YJL157C, strain FAR1, hits give low values 0.75 | locus YJR016C, strain ILV3, hits give low values 0.95 | locus YJR066W, strain TOR1 (second series), hits give low values 0.66 | locus YKL193C, strain SDS22, hits give low values 0.954 | locus YMR001C, strain CDC5, hits give low values 0.942 | locus YMR277W, strain FCP1, hits give low values 0.953 | locus YNL006W, strain LST8, hits give low values 0.96 | locus YNL161W, strain CBK1, hits give low values 0.944 | locus YNL183C, strain NPR1, hits give low values 0.697 | locus YNL207W, strain RIO2, hits give low values 0.959 | locus YNL222W, strain SSU72, hits give low values 0.931 | locus YOL078W, strain AVO1, hits give low values 0.952 | locus YOL136C, strain PFK27, hits give low values 0.727 | locus YOR061W, strain CKA2, hits give low values 0.795 | locus YOR329C, strain SCD5, hits give low values 0.957 | locus YPL209C, strain IPL1, hits give low values 0.926 | locus YPR025C, strain CCL1, hits give low values 0.951 | locus YPR106W, strain ISR1, hits give low values 0.933 | locus YPR111W, strain DBF20, hits give low values 0.931 | strain NNK1, hits give low values 0.939 | strain TSCII, hits give low values 0.95
active: locus YDR477W, strain SNF1, hits give low values 0.615 | locus YER123W, strain YCK3, hits give low values 0.522 | locus YER133W, strain GLC7, hits give low values 0.629 | locus YGR040W, strain KSS1, hits give low values 0.622 | locus YGR052W, strain FMP48, hits give low values 0.38 | locus YGR092W, strain DBF2, hits give low values 0.434 | locus YHR030C, strain SLT2, hits give low values 0.289 | locus YHR082C, strain KSP1, hits give low values 0.5 | locus YJL095W, strain BCK1, hits give low values 0.293 | locus YJR066W, strain TOR1, hits give low values 0.456 | locus YKL048C, strain ELM1, hits give low values 0.762 | locus YKL067W, strain YNK1, hits give low values 0.686 | locus YKL101W, strain HSL1, hits give low values 0.521 | locus YKL203C, strain TOR2, hits give low values 0.636 | locus YLR113W, strain HOG1, hits give low values 0.234 | locus YLR133W, strain CKI1, hits give low values 0.678 | locus YLR403W, strain SFP1, hits give low values 0.653 | locus YML070W, strain DAK1, hits give low values 0.465 | locus YMR205C, strain PFK2 (second series), hits give low values 0.667 | locus YNL020C, strain ARK1, hits give low values 0.683 | locus YNL307C, strain MCK1 (second series), hits give low values 0.549 | locus YOR119C, strain RIO1, hits give low values 0.684 | locus YOR231W, strain MKK1, hits give low values 0.46 | locus YPL031C, strain PHO85, hits give low values 0.443 | locus YPL153C, strain RAD53, hits give low values 0.339 | locus YPL204W, strain HRR25, hits give low values 0.58 | locus YPL256C, strain CLN2, hits give low values 0.492

— PubChem BioAssay AID1159580 (chemical genetic matrix, 2015)
